Assay results: PubChem BioAssay (NCATS)
Values without a mark were called inactive. Inconclusive results are not listed. A call without a number means that no potency is given here. Calls of active or inactive are those of the source. Unless noted, the call rests on the fitted dose curve; in most records, active means well fitted curve in the direction sought with a large enough effect; inconclusive means small, poorly fitted or top-dose-only effect, or another doubt; inactive means no such curve, though single readings can be large; an effect the other way counts as inactive or inconclusive.

Key:
[1] = Viability counterscreen for antagonist of constitutive androstane receptor (CAR) against the NCATS DSHEA and TCM libraries (AID 1794837);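 further: compound exposure lasted 24 h before viability reading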
Procedure, shortened: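 Fluorescence from CellTiter-Fluor reports live-cell protease activity in HepG2-CYP2B6-hCAR cells treated for 24 h with substances alongside 48 uM CITCO.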

[2] = Viability counterscreen for agonist of constitutive androstane receptor (CAR) against the NCATS DSHEA and TCM libraries (AID 1794838);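 further: cells exposed to compound for 24 h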
Procedure, shortened: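 In agonist mode, PK11195 is added at 0.75 uM final to HepG2-CYP2B6-hCAR cells dosed with test substances. Cultures incubate 24 h at 37C before a protease-based fluorogenic viability readout.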

[3] = biological target: Nuclear receptor subfamily 1 group I member 3 (Homo sapiens) (UniProt Q14994); assay: Primary qHTS for agonist of constitutive androstane receptor (CAR) against the NCATS DSHEA and TCM libraries (AID 1794839);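 further: HepG2 cells expressing human CAR with a CYP2B6 reporter plus PK11195 antagonist; luciferase reporter luminescence read with ONE-Glo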
Procedure, shortened: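 Cells stably carrying hCAR and a CYP2B6 reporter (HepG2 background) are seeded and allowed 5 h to adhere. Substances at multiple concentrations are added alongside 0.75 µM PK11195, and luciferase signal is measured after 24 h.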

[4] = HepG2 viability counterscreen (readout 2: ATP content) against the NCATS DSHEA and TCM libraries (AID 1794840);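 further: HepG2 cells exposed to substances for about 24 h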
Procedure, shortened: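 Cytotoxicity was assessed in HepG2 cells plated at 1,000 cells/well and exposed for about 24 hours to a concentration series. Protease activity and ATP content were measured sequentially in each well.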

[5] = biological target: Cytochrome P450 3A4 (Homo sapiens) (UniProt P08684); assay: qHTS for inhibitors of CYP3A4 against the NCATS DSHEA and TCM libraries (AID 1919971); further: potency means the concentration at half of the fitted maximal effect
Procedure, shortened: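 Light output from converted D-luciferin reports remaining CYP activity. Compounds preincubate with enzyme and substrate for 15 min; NADPH regeneration (1x final) runs the reaction for 30-45 min.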

[6] = KB-3-1 P-gp reporter qHTS against the NCATS DSHEA and TCM libraries (AID 1919975)
Procedure, shortened: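 72 h exposure of KB-3-1 cells (DMEM, 10% FBS) to DSHEA/TCM samples, concentration-response; cell viability measured as CellTiter-Glo luminescence after 30 min at room temperature.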

[7] = biological target: Cytochrome P450 1A2 (Homo sapiens) (UniProt P05177); assay: qHTS for inhibitors of CYPIA2 against the NCATS DSHEA and TCM libraries (AID 1919976); further: potency means the concentration at half of the fitted maximal effect
Procedure, shortened: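 In this quantitative HTS, inhibition of recombinant human CYP1A2 was measured as loss of luciferin-derived luminescence. Turnover ran 30-45 min at RT after NADPH regeneration solution was added.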

[8] = qHTS Counterscreen for compound interference against the NCATS DSHEA and TCM libraries (AID 1919978); conditions: firefly luciferase detection reagent interference, luminescence
Procedure, shortened: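 Read-out is luminescence after 30 min at RT with luciferin detection reagent. Before that, compounds (19.5 nM to 39.8 uM final) sat 15 min at RT with 1 uM D-luciferin or 100 mM potassium phosphate buffer. PTC124 served as intraplate control.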

[9] = Dual reporter qHTS for agonist of Pregnane X Receptor (hPXR) against the NCATS DSHEA and TCM libraries: Fluorescence readout (AID 1920058)
Procedure, shortened: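 Measures viability of the PXR reporter HepG2 line by protease-substrate fluorescence (405/540 nm), taken 1 h after CellTiter-Fluor addition. Substances are tested as concentration series over a ~24 h exposure, with rifampicin as agonist control.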

[10] = biological target: Nuclear receptor subfamily 1 group I member 2 (Homo sapiens) (UniProt O75469); assay: Dual reporter qHTS for agonist of Pregnane X Receptor (hPXR) against the NCATS DSHEA and TCM libraries: Luminescence readout (AID 1920059); further: potency means the concentration at half of the fitted maximal effect
Procedure, shortened: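 Luminescent PXR reporter read (ONE-Glo) after a CellTiter-Fluor viability read, following 24 h, 37C treatment of HepG2 cells stably carrying hPXR-Luc.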

[11] = biological target: Nuclear receptor subfamily 1 group I member 2 (Homo sapiens) (UniProt O75469); assay: Dual reporter qHTS for antagonist of Pregnane X Receptor (hPXR) against the NCATS DSHEA and TCM libraries: Luminescence Readout (AID 1920060);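 further: HepG2 cells carrying hPXR luciferase reporter stimulated with rifampicin at 2 µM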
Procedure, shortened: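 In antagonist mode, 2 uM rifampicin was added to hPXR-Luc HepG2 cells alongside test substances, incubated 24 h at 37 C; luminescence gave reporter activity, and CellTiter-Fluor fluorescence (405/540 nm) gave viability.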

[12] = biological target: Cytochrome P450 2D6 (Homo sapiens) (UniProt P10635); assay: qHTS for inhibitors of CYP2D6 against the NCATS DSHEA and TCM libraries (AID 1919972)
Procedure, shortened: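 Steps: enzyme plus luciferin substrate dispensed; test substances pinned; 15 min RT; 1x NADPH regenerating solution added, 30–45 min RT protected from light; detection reagent, 30 min RT; luminescence measured. Minus-enzyme wells as background.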

[13] = biological target: Mitogen-activated protein kinase 10 (Mus musculus) (UniProt Q61831); assay: JNK3 AlphaScreen Assay (AID 530; active means well fitted curve in either direction with a large enough effect, not every such curve was filed as active;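 further: kinase came from lysate of stimulated human HepG2 cells; signal reports phosphorylation of biotinylated GST-cJun 1-79 at Ser73 with 10 µM ATP; series mostly up to about 57 µM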)
Procedure, shortened: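 Room-temperature AlphaScreen kinase assay; pre-activated HepG2 lysate as JNK3 source, biotin-GST-cJun(1-79) substrate, 10 uM ATP, compound 15 min preincubation.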

Chain of Nuclear receptor subfamily 1 group I member 2 (Homo sapiens) (O75469 whole entry, looked up): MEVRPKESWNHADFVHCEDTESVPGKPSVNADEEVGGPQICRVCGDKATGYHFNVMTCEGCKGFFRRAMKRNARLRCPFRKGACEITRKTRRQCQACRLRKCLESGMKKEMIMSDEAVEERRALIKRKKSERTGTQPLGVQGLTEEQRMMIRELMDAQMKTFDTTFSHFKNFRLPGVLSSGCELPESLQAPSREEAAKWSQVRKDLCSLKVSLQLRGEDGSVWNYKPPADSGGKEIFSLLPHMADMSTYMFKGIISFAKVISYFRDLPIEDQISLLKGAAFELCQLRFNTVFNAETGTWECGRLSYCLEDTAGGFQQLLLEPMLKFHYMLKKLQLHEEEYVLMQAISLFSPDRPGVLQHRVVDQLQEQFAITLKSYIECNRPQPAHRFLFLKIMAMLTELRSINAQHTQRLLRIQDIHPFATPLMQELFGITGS
Chain of Nuclear receptor subfamily 1 group I member 3 (Homo sapiens) (Q14994 whole entry, looked up): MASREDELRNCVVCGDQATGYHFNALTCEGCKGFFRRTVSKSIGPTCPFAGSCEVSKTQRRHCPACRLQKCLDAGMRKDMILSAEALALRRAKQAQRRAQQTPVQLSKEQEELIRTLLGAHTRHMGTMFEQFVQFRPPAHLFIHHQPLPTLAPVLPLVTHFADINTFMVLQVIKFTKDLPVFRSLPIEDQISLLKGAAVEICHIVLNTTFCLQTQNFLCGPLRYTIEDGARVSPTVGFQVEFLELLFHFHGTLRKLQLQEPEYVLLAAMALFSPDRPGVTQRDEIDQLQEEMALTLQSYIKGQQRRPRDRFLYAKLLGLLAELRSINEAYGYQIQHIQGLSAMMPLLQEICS
Chain of Cytochrome P450 3A4 (Homo sapiens) (P08684 whole entry, looked up): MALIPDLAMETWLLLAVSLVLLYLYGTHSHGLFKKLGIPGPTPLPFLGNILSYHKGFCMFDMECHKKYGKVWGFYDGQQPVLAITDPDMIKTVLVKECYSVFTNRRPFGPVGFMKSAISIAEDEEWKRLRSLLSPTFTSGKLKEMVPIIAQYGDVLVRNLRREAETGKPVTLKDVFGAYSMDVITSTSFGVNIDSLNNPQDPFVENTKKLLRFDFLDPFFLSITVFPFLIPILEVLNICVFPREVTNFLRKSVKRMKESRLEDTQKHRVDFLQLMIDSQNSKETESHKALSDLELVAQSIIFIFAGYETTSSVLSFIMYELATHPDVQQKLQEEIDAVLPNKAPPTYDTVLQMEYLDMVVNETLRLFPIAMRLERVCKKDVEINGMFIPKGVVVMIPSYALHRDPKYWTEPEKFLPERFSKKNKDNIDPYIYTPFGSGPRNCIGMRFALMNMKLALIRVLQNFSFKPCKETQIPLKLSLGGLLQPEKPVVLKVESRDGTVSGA
Chain of Cytochrome P450 1A2 (Homo sapiens) (P05177 whole entry, looked up): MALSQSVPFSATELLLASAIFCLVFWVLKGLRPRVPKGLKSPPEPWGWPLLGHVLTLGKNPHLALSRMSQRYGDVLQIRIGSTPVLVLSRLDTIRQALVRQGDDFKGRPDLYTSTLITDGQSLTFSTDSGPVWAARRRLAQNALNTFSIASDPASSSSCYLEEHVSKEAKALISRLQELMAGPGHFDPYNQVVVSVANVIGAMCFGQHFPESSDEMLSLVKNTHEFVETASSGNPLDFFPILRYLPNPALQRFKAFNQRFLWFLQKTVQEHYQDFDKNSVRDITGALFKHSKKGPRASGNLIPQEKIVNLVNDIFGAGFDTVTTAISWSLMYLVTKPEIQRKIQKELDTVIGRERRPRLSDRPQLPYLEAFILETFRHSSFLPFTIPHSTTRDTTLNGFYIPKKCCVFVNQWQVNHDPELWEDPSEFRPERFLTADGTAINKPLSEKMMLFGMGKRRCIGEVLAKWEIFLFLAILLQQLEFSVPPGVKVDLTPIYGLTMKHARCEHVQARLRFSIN
Chain of Cytochrome P450 2D6 (Homo sapiens) (P10635 whole entry, looked up): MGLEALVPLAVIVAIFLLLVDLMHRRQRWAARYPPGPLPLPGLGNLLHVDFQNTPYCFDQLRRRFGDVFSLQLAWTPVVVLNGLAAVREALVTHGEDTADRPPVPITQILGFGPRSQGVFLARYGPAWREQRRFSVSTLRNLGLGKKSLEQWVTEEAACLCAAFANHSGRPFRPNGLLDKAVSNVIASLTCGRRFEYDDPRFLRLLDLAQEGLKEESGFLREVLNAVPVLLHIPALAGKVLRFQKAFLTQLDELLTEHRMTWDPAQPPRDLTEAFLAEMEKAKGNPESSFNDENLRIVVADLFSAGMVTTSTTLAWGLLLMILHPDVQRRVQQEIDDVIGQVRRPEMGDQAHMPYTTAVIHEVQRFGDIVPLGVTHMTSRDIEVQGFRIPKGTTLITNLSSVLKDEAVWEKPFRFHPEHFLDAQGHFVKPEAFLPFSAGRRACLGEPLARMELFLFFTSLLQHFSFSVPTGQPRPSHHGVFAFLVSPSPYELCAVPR

SMILES	outcome [1]	outcome [2]	Potency [3]	outcome [4]	Potency [5]	outcome [6]	Potency [7]	max response [8]	outcome [9]	Potency [10]	outcome [11]	Potency [12]	Potency [13]
CCCCC/C=C/C(=O)CCc1ccc(O)c(OC)c1	inactive	inactive	inactive	inactive	17.8 µM (active)	inactive	15.8 µM (active)	4.24%	inactive	31.6 µM (active)	inactive	–	–
O=C(/C=C/c1ccc(O)c(O)c1)O[C@@H]1CC(C(=O)O)=C[C@@H](O)[C@H]1O	inactive	inactive	inactive	inactive	inactive	inactive	inactive	4.08%	inactive	inactive	inactive	inactive	–
O=C(O)CC(O)(C(=O)O)C(O)C(=O)O (stereo unspecified)	inactive	inactive	inactive	inactive	inactive	inactive	inactive	1.8%	inactive	inactive	inactive	inactive	–
CC[C@H](CC[C@@H](C)[C@H]1CCC2C3CCC4C[C@@H](O)CC[C@]4(C)C3CC[C@@]21C)C(C)C (stereo partly specified)	inactive	inactive	inactive	inactive	inactive	inactive	inactive	-1.23%	inactive	inactive	inactive	inactive	–
CC(=O)O[C@H]1[C@H](O[C@H]2CC[C@]34C[C@]35CC[C@]3(C)[C@@H]([C@@]6(C)CC[C@@H](C(C)(C)O)O6)[C@@H](O)C[C@@]3(C)[C@@H]5C[C@H](O[C@@H]3O[C@H](CO)[C@@H](O)[C@H](O)[C@H]3O)[C@H]4C2(C)C)OC[C@@H](O)[C@@H]1O	inactive	inactive	inactive	inactive	inactive	inactive	inactive	-3.47%	inactive	inactive	inactive	inactive	–
C=C1C[C@@]23CC[C@H]4[C@](C)(CCC[C@]4(C)C(=O)O[C@@H]4O[C@H](CO)[C@@H](O)[C@H](O)[C@H]4O)[C@@H]2CC[C@]1(O[C@H]1O[C@@H](CO)[C@H](O)[C@@H](O)[C@@H]1O)C3	inactive	inactive	inactive	inactive	inactive	inactive	–	3.88%	inactive	inactive	inactive	inactive	–
O=C(OC[C@H]1O[C@@H](OC(=O)c2cc(O)c(O)c(O)c2)[C@H](OC(=O)c2cc(O)c(O)c(O)c2)[C@@H](OC(=O)c2cc(O)c(O)c(O)c2)[C@@H]1O)c1cc(O)c(O)c(O)c1	inactive	inactive	inactive	inactive	12.6 µM (active)	inactive	–	-2.07%	inactive	inactive	–	–	–
C=C1C[C@]23CC[C@H]4[C@@](C)(CCC[C@@]4(C)C(=O)O)[C@@H]2CC[C@@]1(O[C@@H]1O[C@H](CO)[C@@H](O)[C@H](O)[C@H]1O[C@@H]1O[C@H](CO)[C@@H](O)[C@H](O)[C@H]1O)C3	inactive	inactive	inactive	inactive	inactive	inactive	inactive	-1.97%	inactive	inactive	inactive	inactive	–
CC(=O)OC/C=C/c1ccccc1	inactive	inactive	inactive	inactive	inactive	inactive	28.2 µM (active)	3.54%	inactive	inactive	inactive	inactive	–
C[C@@H]1O[C@@H](OC[C@H]2OC(Oc3c(-c4ccc(O)c(O)c4)oc4cc(O)cc(O)c4c3=O)[C@H](O)[C@@H](O)[C@@H]2O)[C@H](O)[C@H](O)[C@H]1O (stereo partly specified)	inactive	inactive	inactive	inactive	inactive	inactive	inactive	-2.59%	inactive	inactive	inactive	inactive	–
O=C(O)c1ccccc1	inactive	inactive	inactive	inactive	inactive	inactive	inactive	-0.483%	inactive	inactive	inactive	inactive	inactive
OCC1=C[C@@H](O)[C@@H]2C=CO[C@@H](OC3O[C@H](CO)[C@@H](O)[C@H](O)[C@H]3O)[C@H]12 (stereo partly specified)	inactive	inactive	inactive	inactive	inactive	inactive	inactive	1.01%	inactive	inactive	inactive	inactive	–
C=C1C[C@@]23CC[C@H]4[C@@](C)(CCC[C@@]4(C)C(=O)O[C@@H]4O[C@H](CO)[C@@H](O)[C@H](O)[C@H]4O[C@@H]4O[C@H](CO)[C@@H](O)[C@H](O)[C@H]4O)[C@@H]2CC[C@]1(O[C@@H]1O[C@H](CO)[C@@H](O)[C@H](O)[C@H]1O[C@@H]1O[C@H](CO)[C@@H](O)[C@H](O)[C@H]1O)C3	inactive	inactive	inactive	inactive	inactive	inactive	inactive	4.27%	inactive	inactive	inactive	inactive	–
CCCCCC(=O)CC	inactive	inactive	inactive	inactive	inactive	inactive	inactive	-3.61%	inactive	inactive	inactive	inactive	–
CCCCCCCC/C=C\CCCCCCCCCCCC(=O)O	inactive	inactive	inactive	inactive	–	inactive	–	1.35%	inactive	inactive	inactive	inactive	–
O=C(O[C@@H]1Cc2c(O)cc(O)cc2O[C@@H]1c1ccc(O)c(O)c1)c1cc(O)c(O)c(O)c1	inactive	inactive	inactive	inactive	–	inactive	inactive	2.25%	inactive	inactive	inactive	–	–
CCCCCCCCCCCCCC(=O)OCC(O)CO (stereo unspecified)	inactive	inactive	inactive	inactive	inactive	inactive	–	2.98%	inactive	inactive	inactive	inactive	–
O=c1cc(-c2ccc(O)cc2)oc2cc(O[C@@H]3O[C@H](CO)[C@@H](O)[C@H](O)[C@H]3O[C@@H]3OC[C@](O)(CO)[C@H]3O)cc(O)c12	inactive	inactive	inactive	inactive	inactive	inactive	inactive	5.67%	inactive	inactive	inactive	inactive	–
COc1ccc(C(=O)O)cc1	inactive	inactive	inactive	inactive	inactive	inactive	inactive	-1.54%	inactive	inactive	inactive	inactive	–
CC(C)=CCC[C@](C)(O[C@@H]1O[C@H](CO)[C@@H](O)[C@H](O)[C@H]1O)[C@H]1CC[C@]2(C)[C@@H]1[C@H](O)C[C@@H]1[C@@]3(C)CC[C@H](O[C@@H]4O[C@H](CO)[C@@H](O)[C@H](O)[C@H]4O[C@@H]4O[C@H](CO)[C@@H](O)[C@H](O)[C@H]4O)C(C)(C)[C@@H]3CC[C@]12C	inactive	inactive	inactive	inactive	inactive	inactive	–	4.23%	inactive	inactive	inactive	–	–
CCCCCCCCCC=O	inactive	inactive	inactive	inactive	inactive	inactive	inactive	0.0179%	inactive	inactive	inactive	inactive	–
